Measurements: PubChem BioAssay (NCI)
This is part of a sample that, as a whole, favours compounds with a hit. Of some 79,000 tested, about 15% had one in any assay. The source made the active and inactive calls. Rule as the data show it: active = growth inhibition above about 70%; inactive = the rest.

Experiment: NCI Yeast Anticancer Drug Screen. Data for the bub3 strain (AID 167)
Conditions: S. cerevisiae bub3 mutant strain, at 50.0 µM, active compounds read high
Outline: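 Steps: expose the mutant yeast strain to compound; grow alongside vehicle-treated cultures; measure growth; express inhibition against the vehicle cultures.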

SMILES | growth inhibition
NC(N)=NOCC(=O)O | 3.95% (inactive)
COC(=O)[C@@H](CO)NC(=O)OC(C)(C)C | 9.4% (inactive)
OCCCCCCCCCCCO | 12.6% (inactive)
NC(=O)N/N=C1\CCCCC12CCCCC2 | 2.2% (inactive)
N/C(=N\C(=O)OCCOC(=O)/N=C(/N)c1ccccc1)c1ccccc1 | -3.1% (inactive)
Cn1c(=O)c2c(ncn2C2C(=O)NNC2=O)n(C)c1=O | 7.55% (inactive)
CSc1nc(=O)cc(N)n1C | -7.2% (inactive)
COC(=O)CCc1nc2ccccc2c(=O)[nH]1 | -14.9% (inactive)
COC(=O)c1cc(-c2ccc3ccccc3c2)[nH]c(=O)c1C#N | 23.2% (inactive)
CC(=O)Nc1ccc(Cc2ccc3[nH]c(=O)cc(C)c3c2)cc1 | -30.1% (inactive)
O=C(O)c1nc(N=Nc2ccc(S(=O)(=O)O)cc2)[nH]c1C(=O)O | -2% (inactive)
S=C(NCCS)Nc1ccccc1 | 41.8% (inactive)
N#CNC(=O)c1ccc(Cl)cc1 | -14.4% (inactive)
CC(C)c1ccc2c(c1)CC[C@H]1[C@](C)(COCCC#N)CCC[C@]21C | -17.1% (inactive)
O=c1cc(C=Nc2ccc(-c3csc(-c4ccccc4)n3)cc2)[nH]c(=S)[nH]1 | 96.5% (active)
N#Cc1c(C(=O)NN)c2c(-c3ccc4ccccc4c3)n[nH]c(=O)c2[nH]c1=O | 7.1% (inactive)
COc1cccc(/C=C2\C(=O)N(C(=O)c3ccc(NC(C)=O)cc3)N=C2C)c1 | -38% (inactive)
COc1ccc(C(=O)NC(=S)Nc2cc(C(F)(F)F)ccc2Cl)cc1 | -3.8% (inactive)
CC(C)=CC(=O)OC1C2C(C)C(=O)OC2C(O)C(C)C2C=CC(=O)C21C (stereo not given) | 11.1% (inactive)
O=C(COc1ccc(Cl)cc1)Oc1c(Cl)cc(Cl)cc1Cl | 98.2% (active)

SMILES | growth inhibition
CC(C)(O)CCC(C)(C)O | 0.5% (inactive)
CC(=O)Nc1cc(N)ccc1C | 10.6% (inactive)
CCOC(=O)C(C)(C(=O)OCC)c1c[n+]([O-])c2ccccc2c1[N+](=O)[O-] | -4.55% (inactive)
CCCc1c(C(=O)O)c(-c2cccc3ccccc23)c(CCC)c2c1-c1cccc3cccc-2c13 | 30.2% (inactive)
CC1CCCCN1S(=O)(=O)N(C)C (stereo not given) | 9.55% (inactive)
Brc1ccncc1 | -21.9% (inactive)
CC1(C)COC(CCl)OC1 | 1.95% (inactive)
COC(=O)c1nnn(-c2ccc(C)c(C)c2)c1C(=O)c1ccccc1 | -8.25% (inactive)
CC(=O)Nc1c(C(N)=O)cnn1-c1ccccc1 | 24.5% (inactive)
CN(C)c1ccc(/C=C(\C#N)c2c(Br)cccc2Br)cc1 | 3.1% (inactive)
CCSC(N)=Nc1ccccc1 (tested in a mixture with another compound) | 12.1% (inactive)
Nc1nc(N)c(-c2ccc(Cl)cc2)c(CNc2cccc([N+](=O)[O-])c2)n1 | 98.1% (active)
CC1(C)OC2CC(=O)OCC23C1CC(=O)C1(C)C3CCC2(C)C(c3ccoc3)OC(=O)C3OC321 (stereo not given) | 8.7% (inactive)
CC1CCCCC[N+]1(C)CCO (stereo not given) | -7.85% (inactive)
CCCCCCCCCCCCCCCCCCNC(=S)N(C)C | 38.6% (inactive)
O=S(=O)(OCCCC1CC2C=CC1C2)c1ccc(Br)cc1 (stereo not given) | 1.85% (inactive)
CC(=O)O[C@@H]1[C@H]2[C@@H](OC(=O)c3ccccc3)[C@@H](C)C[C@]2(O)[C@H](OC(C)=O)[C@@]2(C)[C@@H]3C[C@@](C)(OC(C)=O)C[C@@H](OC(C)=O)[C@@]3(OC(C)=O)C[C@@]12C | -6.35% (inactive)
O=NN(CCCl)C(=O)NCCc1cccc[n+]1[O-] | -2.45% (inactive)
O=C(O)c1c[nH]c2cc(OCc3ccccc3)ccc2c1=O | -21.1% (inactive)
Cc1cccc(C[P+](C/C=C/c2ccccc2)(c2ccccc2)c2ccccc2)c1 | 99.5% (active)

Experiment: NCI Yeast Anticancer Drug Screen. Data for the mlh1 rad18 strain (AID 175)
Conditions: S. cerevisiae mlh1 rad18 strain growth inhibition; at 50.0 µM; active compounds read high
Outline: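 Compound-treated yeast growth, normalised to vehicle controls. Strain bears defined DNA repair mutations.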

SMILES | growth inhibition
NC(N)=NOCC(=O)O | -16.1% (inactive)
COC(=O)[C@@H](CO)NC(=O)OC(C)(C)C | -12.8% (inactive)
OCCCCCCCCCCCO | -19.9% (inactive)
NC(=O)N/N=C1\CCCCC12CCCCC2 | -11.4% (inactive)
N/C(=N\C(=O)OCCOC(=O)/N=C(/N)c1ccccc1)c1ccccc1 | -27.1% (inactive)
Cn1c(=O)c2c(ncn2C2C(=O)NNC2=O)n(C)c1=O | 0.9% (inactive)
CSc1nc(=O)cc(N)n1C | 7.9% (inactive)
COC(=O)CCc1nc2ccccc2c(=O)[nH]1 | -12.4% (inactive)
COC(=O)c1cc(-c2ccc3ccccc3c2)[nH]c(=O)c1C#N | 67.3% (inactive)
CC(=O)Nc1ccc(Cc2ccc3[nH]c(=O)cc(C)c3c2)cc1 | 12.9% (inactive)
O=C(O)c1nc(N=Nc2ccc(S(=O)(=O)O)cc2)[nH]c1C(=O)O | 21.2% (inactive)
S=C(NCCS)Nc1ccccc1 | 13.3% (inactive)
N#CNC(=O)c1ccc(Cl)cc1 | -0.4% (inactive)
CC(C)c1ccc2c(c1)CC[C@H]1[C@](C)(COCCC#N)CCC[C@]21C | -30% (inactive)
O=c1cc(C=Nc2ccc(-c3csc(-c4ccccc4)n3)cc2)[nH]c(=S)[nH]1 | 98% (active)
N#Cc1c(C(=O)NN)c2c(-c3ccc4ccccc4c3)n[nH]c(=O)c2[nH]c1=O | 42.9% (inactive)
COc1cccc(/C=C2\C(=O)N(C(=O)c3ccc(NC(C)=O)cc3)N=C2C)c1 | -40.1% (inactive)
COc1ccc(C(=O)NC(=S)Nc2cc(C(F)(F)F)ccc2Cl)cc1 | 11.7% (inactive)
CC(C)=CC(=O)OC1C2C(C)C(=O)OC2C(O)C(C)C2C=CC(=O)C21C (stereo not given) | 8.2% (inactive)
O=C(COc1ccc(Cl)cc1)Oc1c(Cl)cc(Cl)cc1Cl | 98% (active)

SMILES | growth inhibition
CC(C)(O)CCC(C)(C)O | 45.2% (inactive)
CC(=O)Nc1cc(N)ccc1C | -14.3% (inactive)
CCOC(=O)C(C)(C(=O)OCC)c1c[n+]([O-])c2ccccc2c1[N+](=O)[O-] | 12.9% (inactive)
CCCc1c(C(=O)O)c(-c2cccc3ccccc23)c(CCC)c2c1-c1cccc3cccc-2c13 | 73.5% (active)
CC1CCCCN1S(=O)(=O)N(C)C (stereo not given) | 6.15% (inactive)
Brc1ccncc1 | -13.6% (inactive)
CC1(C)COC(CCl)OC1 | 30.9% (inactive)
COC(=O)c1nnn(-c2ccc(C)c(C)c2)c1C(=O)c1ccccc1 | 29.1% (inactive)
CC(=O)Nc1c(C(N)=O)cnn1-c1ccccc1 | 36.9% (inactive)
CN(C)c1ccc(/C=C(\C#N)c2c(Br)cccc2Br)cc1 | -14.7% (inactive)
CCSC(N)=Nc1ccccc1 (tested in a mixture with another compound) | 18.1% (inactive)
Nc1nc(N)c(-c2ccc(Cl)cc2)c(CNc2cccc([N+](=O)[O-])c2)n1 | 99.2% (active)
CC1(C)OC2CC(=O)OCC23C1CC(=O)C1(C)C3CCC2(C)C(c3ccoc3)OC(=O)C3OC321 (stereo not given) | 18.5% (inactive)
CC1CCCCC[N+]1(C)CCO (stereo not given) | -4.8% (inactive)
CCCCCCCCCCCCCCCCCCNC(=S)N(C)C | 5.05% (inactive)
O=S(=O)(OCCCC1CC2C=CC1C2)c1ccc(Br)cc1 (stereo not given) | 2.45% (inactive)
CC(=O)O[C@@H]1[C@H]2[C@@H](OC(=O)c3ccccc3)[C@@H](C)C[C@]2(O)[C@H](OC(C)=O)[C@@]2(C)[C@@H]3C[C@@](C)(OC(C)=O)C[C@@H](OC(C)=O)[C@@]3(OC(C)=O)C[C@@]12C | -50.5% (inactive)
O=NN(CCCl)C(=O)NCCc1cccc[n+]1[O-] | -57.6% (inactive)
O=C(O)c1c[nH]c2cc(OCc3ccccc3)ccc2c1=O | 7.75% (inactive)
Cc1cccc(C[P+](C/C=C/c2ccccc2)(c2ccccc2)c2ccccc2)c1 | 99.5% (active)
